PubChem BioAssay (NCI)
Compounds without any hit were thinned out: in the full panel of roughly 79,000, 15% have a hit. No stated cut-off is given here; in the data, active means growth inhibition above about 70%; inactive means the rest.

Assays:
[1] = NCI Yeast Anticancer Drug Screen. Data for the rad50 strain (AID 155);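 further: 0% = growth of vehicle-only cultures of the same strain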; conditions: S. cerevisiae rad50 strain growth inhibition; at 50.0 µM; stronger effect = higher value
Procedure, shortened: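 Growth of the mutant yeast was measured after compound exposure and referenced to vehicle-treated cultures.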

[2] = NCI Yeast Anticancer Drug Screen. Data for the mec2-1 strain (AID 157); conditions: S. cerevisiae mec2-1 strain, at 50.0 µM, stronger effect = higher value
Procedure, shortened: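 Compounds were applied to mec2-1 yeast cells. Their growth was then compared with that of vehicle-treated cultures to give growth inhibition.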

[3] = NCI Yeast Anticancer Drug Screen. Data for the sgs1 mgt1 strain (AID 161);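 further: 0% = growth of cultures given vehicle only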; conditions: S. cerevisiae sgs1 mgt1 strain, at 50.0 µM, stronger effect = higher value
Procedure, shortened: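 This yeast growth screen uses a strain with defined DNA-repair lesions; compound-treated growth is compared with vehicle-treated growth.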

[4] = NCI Yeast Anticancer Drug Screen. Data for the cln2 rad14 strain (AID 165);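 further: 0% = growth equal to vehicle treated cultures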; conditions: S. cerevisiae cln2 rad14 strain, at 50.0 µM, stronger effect = higher value
Procedure, shortened: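 Strain: cln2 rad14 yeast, altered in cell cycle control and DNA damage repair. Read-out: growth inhibition vs vehicle.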

[5] = NCI Yeast Anticancer Drug Screen. Data for the bub3 strain (AID 167); conditions: S. cerevisiae bub3 mutant strain, at 50.0 µM, stronger effect = higher value
Procedure, shortened: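 Whole-cell yeast assay. The mutant strain was incubated with compounds, and growth inhibition was determined by comparison with vehicle-treated cells.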

[6] = NCI Yeast Anticancer Drug Screen. Data for the mlh1 rad18 strain (AID 175); conditions: S. cerevisiae mlh1 rad18 strain growth inhibition; at 50.0 µM; stronger effect = higher value
Procedure, shortened: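 A repair-deficient yeast strain is exposed to test compound, and growth is scored relative to vehicle-treated controls.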

Measured: growth inhibition

CCC(C)(C)c1ccc([N+](=O)[O-])cc1
inactive: [1] 18.3% | [2] 8.8% | [3] 27.4% | [4] 15.7% | [5] -0.65% | [6] 2.35%

O=C(O)CNC(=O)Cc1ccccc1
inactive: [1] -29.8% | [2] -12.6% | [3] -1.1% | [4] 10.2% | [5] -38.6% | [6] -7.3%

CCOC(=O)C1C(C)NC(C)C(C(=O)OCC)C1c1ccccc1Cl (configuration not stated)
inactive: [1] 11.1% | [2] 6.25% | [3] 6.35% | [4] 4.25% | [5] 2.9% | [6] 9.8%

COc1ccccc1NC(=O)N(Cc1ccccc1)C(C)(C)C
inactive: [1] 12.2% | [2] 9.35% | [3] 30.4% | [4] -10.2% | [5] 19.3% | [6] 33.2%

COC(=O)C1CCCN1C(c1ccccc1)(c1ccccc1)c1ccccc1 (configuration not stated)
inactive: [1] -9.45% | [2] -2.2% | [3] -11.5% | [4] -2.15% | [5] 2.45% | [6] -23.5%

CC(C)C(C(=O)O)C(=O)O
inactive: [1] 3.55% | [2] 10.5% | [3] 4.75% | [4] 1.25% | [5] 3.9% | [6] 19.1%

O=C(O)CCCSc1ccc2ccccc2c1
inactive: [1] 48.5% | [2] 3.75% | [3] 45.6% | [4] 24.9% | [5] 4.55% | [6] 38.3%

CC(C)(C)OC(=O)Cn1ncn(NC(=O)Cc2ccccc2)c1=O
inactive: [1] -20.5% | [2] -24.5% | [3] -21.4% | [4] -56.2% | [5] -38.2% | [6] -0.1%

O=C(O)c1ccn(-c2cccc(-n3ccc(C(=O)O)n3)n2)n1
inactive: [1] -1.05% | [2] -17.1% | [3] 2.25% | [4] -47.7% | [5] -15.4% | [6] -7.1%

Nc1ccccc1/C=C/c1ccnc2ccccc12
inactive: [1] 3.7% | [2] 2.55% | [3] 23.6% | [4] 10.2% | [5] -18.1% | [6] 47.8%

CCCCCCOCC(=O)OC
inactive: [1] 10.2% | [2] -9.6% | [3] -1.55% | [4] 8.35% | [5] 9.2% | [6] -2.85%

CC12CC(=O)Nc3ccccc3N1C(c1ccccc1)=NO2 (configuration not stated)
inactive: [1] -11.5% | [2] -29.4% | [3] -6.6% | [4] 3% | [5] -14.8% | [6] -7.4%

CCCC1=NCCO1
inactive: [1] -10.9% | [2] -26.6% | [3] -6.65% | [4] 0.45% | [5] -6.95% | [6] -13.7%

O
inactive: [1] 13.2% | [2] 9.15% | [3] 17% | [4] 6.2% | [5] -16.8% | [6] -4%

CCC(=O)c1ccc([N+](=O)[O-])cc1
inactive: [1] -14.2% | [2] -18.2% | [3] -24.7% | [4] -59.4% | [5] 1.95% | [6] -10.2%

CC(=O)/C(=C/n1ccc(=O)[nH]c1=S)C(=O)Nc1ccc(Cl)cc1
inactive: [1] -32% | [2] -7.6% | [3] 4.7% | [4] 11.7% | [5] -20.4% | [6] 3.4%

C/C(=N/NC(=O)c1ccccc1O)c1ccc(/C(C)=N\NC(=O)c2ccccc2O)c2nc3cc(C)c(C)cc3nc12
inactive: [1] -41.2% | [2] -14.3% | [3] -31.4% | [4] 4.65% | [5] 6.7% | [6] -27.8%

COc1cc(NC(C)=O)c2[nH]c3c(C)cc(NC(C)=O)c(C)c3c2c1
inactive: [1] -25.6% | [2] -55.1% | [3] -67.2% | [4] -34.5% | [5] -27.6% | [6] -56.7%

CC(C)Cc1cn(O)c2nc(=N)nc(N)c-2n1
inactive: [1] 4.95% | [2] -5.6% | [3] -1.7% | [4] -13.6% | [5] 5.8% | [6] 4%

O=C(O)/C=C/n1c2ccccc2c(=O)c2ccccc21
inactive: [1] -10.1% | [2] -13.8% | [3] -20.9% | [4] 8.9% | [5] -7.7% | [6] -15%

CCOP(=O)(OCC)/C(C#N)=C\c1ccc(N(C)C)cc1
inactive: [1] 13.5% | [2] 6.3% | [3] 10.2% | [4] -13.7% | [5] 6.35% | [6] -0.65%

CCOC(=O)[C@H]1CSC[C@@H](C(=O)OC)N1
inactive: [1] -13.6% | [2] -4.7% | [3] -10.6% | [4] 4.45% | [5] 5.15% | [6] -4.9%

CCCOC1NC(=O)Oc2ccccc21 (configuration not stated)
inactive: [1] -14.8% | [2] -6.1% | [3] -0.9% | [4] -30.4% | [5] -1.55% | [6] 13.8%

Cn1cnc2c([nH]c(=O)n2C2OC(CO)C(O)C2O)c1=N (configuration not stated)
inactive: [1] 13.5% | [2] 1.05% | [3] 2% | [4] -35.4% | [5] 3.55% | [6] 9.55%

C=CCNC(=S)N1c2ccccc2NC(=O)CC1C (configuration not stated)
inactive: [1] -45.8% | [2] -9.2% | [3] -20.4% | [4] 13.4% | [5] 13.1% | [6] -15.4%

O=[N+]([O-])c1ccc2nc(/C=C(\O)c3ccccc3)c(/C=C(\O)c3ccc(Cl)cc3)nc2c1
inactive: [1] -10.1% | [2] -28.2% | [3] -52.5% | [4] -66.3% | [5] -62.1% | [6] -31.2%

O=C(O)c1ccc(Cl)cc1[N+](=O)[O-]
inactive: [1] 23.4% | [2] -8.5% | [3] 21.6% | [4] 19.9% | [5] 0.5% | [6] 25.1%

Nc1ccc(Br)cc1C(=O)O
inactive: [1] 4.2% | [2] -1.15% | [3] -17.4% | [4] -3.2% | [5] 23.6% | [6] -3.3%

COc1ccc(NC(=O)/C(Cc2cc(=O)oc3cc(O)ccc23)=N\NC(C)(C)C)c(OC)c1
inactive: [1] -4.4% | [2] 2.8% | [3] 9.3% | [4] 4% | [5] -1.8% | [6] 7.3%

CN1CCC(CC(O)(c2ccccc2)C2CCCCC2)C1 (configuration not stated)
inactive: [1] -5.9% | [2] -14.1% | [3] -2.3% | [4] -24.4% | [5] 4.2% | [6] -20.9%

Cc1ccsc1C(=O)c1ccccc1[N+](=O)[O-]
inactive: [1] -3.65% | [2] -13.3% | [3] -6.7% | [4] -20.8% | [5] -7.35% | [6] 6.25%

Nc1ccccc1/C(O)=C1/CCOC1=O
inactive: [1] 0.6% | [2] -23.6% | [3] 2.15% | [4] 1.5% | [5] 15.3% | [6] -3.2%
